Tested on: MDA-MB-231
Assay: relative cell viability, compound + RSL3, vs DMSO (fraction of DMSO control); higher = less growth inhibition
Settings: 72 h
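Also: breast cancer cell viability read out with the CCK-8 kit after co-treatment of each compound with the ferroptosis inducer RSL3.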

Compound | relative cell viability
CCC(CC)CC1(C(=O)Nc2ccccc2SC(=O)C(C)C)CCCCC1 [Dalcetrapib] + COC(=O)c1ccc([C@H]2c3[nH]c4ccccc4c3C[C@H](C(=O)OC)N2C(=O)CCl)cc1 [RSL3] | 0.684
CC(c1cc2ccccc2s1)N(O)C(N)=O (stereo not given) [Zileuton] + COC(=O)c1ccc([C@H]2c3[nH]c4ccccc4c3C[C@H](C(=O)OC)N2C(=O)CCl)cc1 [RSL3] | 0.633
CC(C)OC(=O)C(C)(C)Oc1ccc(C(=O)c2ccc(Cl)cc2)cc1 [Fenofibrate] + COC(=O)c1ccc([C@H]2c3[nH]c4ccccc4c3C[C@H](C(=O)OC)N2C(=O)CCl)cc1 [RSL3] | 0.606
CC(O)(CC(=O)O)CC(=O)O [Meglutol] + COC(=O)c1ccc([C@H]2c3[nH]c4ccccc4c3C[C@H](C(=O)OC)N2C(=O)CCl)cc1 [RSL3] | 0.613
O=C(Nc1ccccc1)c1cc([N+](=O)[O-])ccc1Cl + COC(=O)c1ccc([C@H]2c3[nH]c4ccccc4c3C[C@H](C(=O)OC)N2C(=O)CCl)cc1 [RSL3] | 0.705
CCc1ccc(CCOc2ccc(CC3SC(=O)NC3=O)cc2)nc1 (stereo not given) [Pioglitazone] + COC(=O)c1ccc([C@H]2c3[nH]c4ccccc4c3C[C@H](C(=O)OC)N2C(=O)CCl)cc1 [RSL3] | 0.629
CCCC[S+]([O-])c1sc2nc(-c3cccs3)cc(-c3ccccc3)c2c1N (stereo not given) + COC(=O)c1ccc([C@H]2c3[nH]c4ccccc4c3C[C@H](C(=O)OC)N2C(=O)CCl)cc1 [RSL3] | 0.513
O=C1/C(=C/c2cccs2)CC/C1=C\c1cccs1 + COC(=O)c1ccc([C@H]2c3[nH]c4ccccc4c3C[C@H](C(=O)OC)N2C(=O)CCl)cc1 [RSL3] | 0.49
COc1ccc2c(c1)CCC1C2CCC2(C)C(NCCCCCCN3C(=O)C=CC3=O)CCC12 (stereo not given) + COC(=O)c1ccc([C@H]2c3[nH]c4ccccc4c3C[C@H](C(=O)OC)N2C(=O)CCl)cc1 [RSL3] | 0.36
COc1ccc2c(c1)c(CC(=O)O)c(C)n2C(=O)c1ccc(Cl)cc1 [Indometacin] + COC(=O)c1ccc([C@H]2c3[nH]c4ccccc4c3C[C@H](C(=O)OC)N2C(=O)CCl)cc1 [RSL3] | 0.61
